Reference: PubChem BioAssay
Activity calls are given as the source filed them.

How the values were obtained:
[1] = system: Plasmodium falciparum Sir2 (PF13_0152, Sir2A); assay: pfSir2 binders on small-molecule microarrays, primary screen, biochemical, small-molecule microarray, 635 nm fluorescence (AID 1098); settings: small-molecule microarray binding, fluorescence 635 nm; higher = more signal;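 also: score merges spot fluorescence intensity with its signal-to-noise ratio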
[2] = small-molecule microarray binders of probe aDKK1, primary screen, biochemical, biotinylated probe, 635/667 nm fluorescence (AID 1099); settings: higher = more signal;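 also: score merges 667nm spot fluorescence with signal to noise across triplicate slides; reference of the scale not given here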
[3] = small-molecule microarray binders of probe aCHRDL2, primary screen, biochemical, biotinylated probe, 635/667 nm fluorescence (AID 1100); settings: higher = more signal
[4] = splicing luciferase reporter signal modulators, primary screen, spliceosome inhibition project, cell-based, HEK293, splice +/- reporter (AID 1101); settings: luminescence, 24 h, higher = more signal, called active from +8 up or from −8 down;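 also: HEK293 cells carrying a splicing-competent luciferase reporter gene; test concentration not given here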
[5] = target: Fibroblast growth factor 10 (Homo sapiens) (UniProt O15520); assay: FGF10 binders on small-molecule microarrays, primary screen, biochemical, small-molecule microarray, 635 nm fluorescence (AID 1102); settings: FGF10 binding, fluorescence 635 nm, higher = more signal
Chain of Fibroblast growth factor 10 (Homo sapiens) (O15520 whole entry, looked up): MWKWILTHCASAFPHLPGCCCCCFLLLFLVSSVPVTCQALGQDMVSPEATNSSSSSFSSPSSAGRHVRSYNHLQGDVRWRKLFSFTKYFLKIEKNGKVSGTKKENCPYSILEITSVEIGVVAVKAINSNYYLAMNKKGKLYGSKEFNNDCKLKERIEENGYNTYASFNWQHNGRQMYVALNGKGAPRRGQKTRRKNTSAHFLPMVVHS

[6] = system: glycogen synthase kinase-3 (GSK3A per assay name; protocol says GSK3B); assay: GSK3 binders on small-molecule microarrays, primary screen, biochemical, small-molecule microarray, 635 nm fluorescence, GSK3A (AID 1103); settings: small-molecule microarray binding, fluorescence 635 nm; higher = more signal; also: the record names both GSK3A and GSK3B
[7] = target: Epidermal growth factor receptor (Homo sapiens) (UniProt P00533); assay: EGFR binders on small-molecule microarrays, primary screen, biochemical, small-molecule microarray, 635 nm fluorescence (AID 1104); settings: EGFR binding, higher = more signal;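 also: score merges 667 nm emission intensity with spot signal to noise over triplicate slides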
Chain of Epidermal growth factor receptor (Homo sapiens) (P00533 whole entry, looked up): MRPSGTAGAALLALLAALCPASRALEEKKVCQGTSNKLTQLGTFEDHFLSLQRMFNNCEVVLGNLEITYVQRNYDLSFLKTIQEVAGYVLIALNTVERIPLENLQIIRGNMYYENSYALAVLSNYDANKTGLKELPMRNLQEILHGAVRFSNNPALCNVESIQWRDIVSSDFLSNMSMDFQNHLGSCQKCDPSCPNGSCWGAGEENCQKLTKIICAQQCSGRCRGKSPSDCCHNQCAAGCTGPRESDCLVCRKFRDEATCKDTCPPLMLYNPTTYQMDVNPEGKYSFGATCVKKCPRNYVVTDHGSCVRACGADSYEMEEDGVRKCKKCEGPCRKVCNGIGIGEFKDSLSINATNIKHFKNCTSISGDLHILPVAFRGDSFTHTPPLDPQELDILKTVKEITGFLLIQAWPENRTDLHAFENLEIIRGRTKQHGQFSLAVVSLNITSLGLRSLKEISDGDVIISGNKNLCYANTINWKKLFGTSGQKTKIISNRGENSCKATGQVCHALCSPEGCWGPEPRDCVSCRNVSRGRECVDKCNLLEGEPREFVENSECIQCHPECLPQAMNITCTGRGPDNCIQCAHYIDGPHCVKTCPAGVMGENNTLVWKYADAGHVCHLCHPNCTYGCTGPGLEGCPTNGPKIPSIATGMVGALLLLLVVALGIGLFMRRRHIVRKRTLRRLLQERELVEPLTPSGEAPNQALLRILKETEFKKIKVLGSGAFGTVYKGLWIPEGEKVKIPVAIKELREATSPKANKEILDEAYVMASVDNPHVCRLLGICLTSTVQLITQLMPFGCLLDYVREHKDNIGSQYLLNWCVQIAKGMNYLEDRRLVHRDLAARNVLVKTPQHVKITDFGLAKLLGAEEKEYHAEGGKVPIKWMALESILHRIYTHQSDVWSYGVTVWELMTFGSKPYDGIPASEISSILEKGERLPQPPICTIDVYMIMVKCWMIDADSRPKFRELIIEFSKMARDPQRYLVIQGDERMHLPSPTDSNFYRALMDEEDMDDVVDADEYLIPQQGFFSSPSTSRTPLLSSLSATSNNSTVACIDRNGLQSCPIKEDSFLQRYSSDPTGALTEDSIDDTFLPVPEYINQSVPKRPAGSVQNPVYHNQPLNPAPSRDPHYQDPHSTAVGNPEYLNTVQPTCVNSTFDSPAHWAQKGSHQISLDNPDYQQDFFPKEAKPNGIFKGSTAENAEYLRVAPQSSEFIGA

[8] = target: Follistatin-related protein 3 (Homo sapiens) (UniProt O95633); assay: FSTL3 binders on small-molecule microarrays, primary screen, biochemical, small-molecule microarray, 635 nm fluorescence (AID 1105); settings: FSTL3 binding, higher = more signal;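 also: score merges emission near 667 nm and signal to noise per printed spot across three slides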
Chain of Follistatin-related protein 3 (Homo sapiens) (O95633 whole entry, looked up): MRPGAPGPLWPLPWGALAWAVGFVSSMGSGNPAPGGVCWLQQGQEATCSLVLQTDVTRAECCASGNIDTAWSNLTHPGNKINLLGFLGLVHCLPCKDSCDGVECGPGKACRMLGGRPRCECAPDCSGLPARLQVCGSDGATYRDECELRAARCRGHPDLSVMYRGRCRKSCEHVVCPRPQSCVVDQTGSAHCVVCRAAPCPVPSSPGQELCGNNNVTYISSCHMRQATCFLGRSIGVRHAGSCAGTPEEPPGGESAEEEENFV

[9] = target: Dickkopf-related protein 1 (Homo sapiens) (UniProt O94907); assay: DKK1 binders on small-molecule microarrays, primary screen, biochemical, small-molecule microarray, 635 nm fluorescence scan (AID 1106); settings: DKK1 binding, higher = more signal;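 also: score merges emission near 667 nm with signal to noise over three replicate slides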
Chain of Dickkopf-related protein 1 (Homo sapiens) (O94907 whole entry, looked up): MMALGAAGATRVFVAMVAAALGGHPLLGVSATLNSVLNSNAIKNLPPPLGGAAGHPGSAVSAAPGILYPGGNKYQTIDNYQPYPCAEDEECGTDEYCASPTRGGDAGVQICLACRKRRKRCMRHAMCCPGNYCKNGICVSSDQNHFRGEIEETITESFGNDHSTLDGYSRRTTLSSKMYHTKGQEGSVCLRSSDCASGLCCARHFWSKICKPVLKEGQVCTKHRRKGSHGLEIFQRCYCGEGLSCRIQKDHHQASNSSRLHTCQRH

[10] = system: Inhibin beta A chain (activin A); assay: INHBA (activin A) binders on microarrays, primary screen, biochemical, small-molecule microarray, 635 nm fluorescence scan (AID 1107); settings: small-molecule microarray binding, higher = more signal;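 also: mouse activin A protein probed at 4.33 µg/mL on printed slides; score merges bound-protein fluorescence near 667 nm with spot signal-to-noise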

| Compound | composite z-score [1] | composite z-score [2] | composite z-score [3] | z-score [4] | composite z-score [5] | composite z-score [6] | composite z-score [7] | composite z-score [8] | composite z-score [9] | composite z-score [10] |
| --- | --- | --- | --- | --- | --- | --- | --- | --- | --- | --- |
| O=C1NC(=O)C2C1C=CC(C(O)c1cc(C(F)(F)F)cc(C(F)(F)F)c1)N2Nc1ccccn1 (stereo not given) | 1.57 | -0.0616 | -0.387 | 1.35 (inactive) | 0.163 | -0.164 | 0.22 | 0.431 | 0.0665 | 1.33 |
| COC(=O)[C@@]1(Cc2ccc(F)cc2)[C@H]2c3cc(C(=O)N(C)C)n(Cc4ccccc4)c3C[C@H]2CN1C(=O)c1ccccc1 | 1.18 | 1.06 | 0.971 | -0.376 (inactive) | 0.483 | -0.159 | -0.22 | 0.827 | -0.251 | 0.766 |
| C=CCN1C(=O)[C@@]2(Cc3ccccc31)N=C(c1ccc(OCCCO)cc1)O[C@H]2c1ccccc1 | 1.16 | 1.01 | 0.935 | -1.52 (inactive) | 0.583 | 1.32 | 0.435 | 0.983 | 0.776 | 1.13 |
| CC(=O)n1cc(C(O)C2C=CC3C(=O)N(c4ccccc4)C(=O)C3N2Nc2ccc([N+](=O)[O-])cc2)c2ccccc21 (stereo not given) | 0.894 | 0.929 | 1.38 | 0.138 (inactive) | -0.0673 | 1.28 | -0.142 | 0.38 | -0.113 | 0.783 |
| CC(C)OC(=O)C=C1C[C@@H](c2ccccn2)O[C@@H](c2ccccn2)O1 | -0.152 | -0.778 | -1.68 | 1.08 (inactive) | 0.627 | 0.201 | 0.891 | 1.1 | 1.47 | 1.21 |
| CO[C@H]1O[C@H](CO)[C@@H](OC(=O)Nc2ccccc2)[C@H](OC(=O)Nc2ccccc2)[C@@H]1OC(=O)Nc1ccccc1 | 1.48 | -0.136 | -0.103 | -1.29 (inactive) | 1.44 | 1.3 | 1.12 | 1.11 | 0.439 | 0.0784 |
| O=C1c2ccccc2[C@](Cc2ccccc2I)(C(=O)NCC(F)(F)F)[C@H](c2ccc(CO)cc2)N1Cc1ccccc1Cl | 1.4 | -0.0951 | 0.502 | -0.504 (inactive) | 0.588 | 0.539 | 0.0527 | 0.923 | -0.19 | 0.41 |
| COCCCNC(=O)[C@]1(CCC(=O)OC(C)(C)C)N=C(c2ccc(OCCCO)cc2)O[C@@H]1c1ccccc1CN=[N+]=[N-] | 1.42 | 0.639 | 0.608 | 0.378 (inactive) | 1.41 | 1.3 | -0.504 | 0.35 | -0.299 | 0.733 |
| CCS[C@H]1[C@@H](C(=O)O)[C@H](c2ccc(C)cc2)N(S(=O)(=O)c2ccc(C)cc2)[C@@H]1CC | 0.673 | 0.686 | 0.907 | 0.269 (inactive) | 1.14 | 0.793 | 0.0771 | 1.1 | -0.0423 | 0.626 |
| CC(C)=CCCC(C)=CC(O)C1C=CC2C(=O)N(C)C(=O)C2N1Nc1ccccc1 (stereo not given) | 0.854 | 0.473 | 0.55 | 3.04 (inactive) | 0.914 | 1.31 | 1.52 | 1.47 | 0.893 | 1.07 |
| CC(C)C(O)C1C=CC2C(=O)N(c3ccccc3)C(=O)C2N1Nc1ccc([N+](=O)[O-])cc1 (stereo not given) | 0.0242 | 0.814 | 0.761 | 0.735 (inactive) | 0.635 | 0.368 | -0.0978 | 0.29 | -0.467 | 0.85 |
| C=C(CC1([C@@H](NP(=O)(c2ccccc2)c2ccccc2)[C@H]2C[C@@H]2CCCC)CC1)c1ccccc1 | 0.339 | 0.786 | 0.994 | -2.51 (inactive) | 0.0431 | 0.014 | 0.243 | 0.438 | 0.104 | 0.705 |
| Cc1ccccc1C(O)C1C=CC2C(=O)N(c3ccccc3)C(=O)C2N1Nc1ccc(C(C)C)cc1 (stereo not given) | 0.623 | 0.456 | 0.857 | 0.26 (inactive) | 0.971 | 1 | 0.304 | 1.23 | -0.372 | 0.625 |
| C=C(CCCC)/C(=C/C[C@H](OC(C)=O)c1ccccc1OCCO)c1cc(C(=O)OC)ccc1OC | 1.3 | -0.231 | -0.285 | -0.616 (inactive) | 0.143 | -0.0368 | -0.184 | -0.154 | -0.358 | 1.12 |
| CCCC[C@@H]1C[C@H]1[C@@H](NC(=O)C(C)(C)C)c1ccc(C(F)(F)F)cc1 | -0.0923 | 0.767 | 1.44 | -2.95 (inactive) | -1.23 | -0.266 | -1.76 | -1.63 | -1.61 | 0.328 |
| O=C(c1ccccc1)N1C(=O)[C@]2(COC(c3ccc(OCCCO)cc3)=N2)Cc2ccccc21 | 1.7 | 0.688 | 0.784 | 0.00817 (inactive) | 1.07 | 1.32 | 0.218 | 1.23 | 0.427 | 0.424 |
| COc1ccc(CCNC(=O)[C@@]2(Sc3ccc(C)cc3)CC(=O)N(C(C)C)[C@@H]2c2ccc(CO)cc2I)cc1 | 0.699 | 0.187 | 0.778 | -0.658 (inactive) | -0.316 | -1.02 | -0.719 | -0.645 | -0.267 | 1.08 |
| C=C[C@H](CO)NS(=O)(=O)c1ccc(Br)cc1 | 0.54 | 0.867 | -0.54 | -0.0902 (inactive) | 0.335 | 0.526 | 0.393 | 0.695 | 0.751 | 0.84 |
| COc1ccc(CCNC(=O)[C@@]2(Sc3ccc(C)cc3)CC(=O)N(C3Cc4ccccc4C3)[C@@H]2c2ccc(CO)cc2I)cc1 | 1.09 | 0.736 | 0.575 | -1.27 (inactive) | -0.461 | -0.64 | -0.895 | -0.856 | -1.41 | 0.48 |
| COC(=O)[C@@]1(Cc2ccc(OC)cc2)[C@H]2c3cc(C(=O)N(C)C)n(Cc4ccccn4)c3C[C@H]2CN1C(=O)c1ccccc1 | 1.04 | 1.2 | 1.36 | -1.71 (inactive) | -0.024 | -0.305 | -0.627 | -0.317 | -0.659 | -1.71 |
| CC1CC/C=C\[C@H]2OC34C=CCN(Cc5ccccc5)C(=O)[C@H]3N(CCCO)C(=O)[C@@H]4C2C(=O)O1 (stereo not given in full) | 0.881 | -0.307 | 0.45 | -0.0477 (inactive) | -1.14 | -0.657 | -0.574 | -1.07 | -0.538 | -0.192 |
| C=CC(=C)[C@H]1Oc2ccccc2S(=O)(=O)N2CCC[C@@H]12 | -0.0608 | -0.144 | -0.0159 | -0.629 (inactive) | -0.249 | -0.486 | 0.0976 | -0.0111 | 0.317 | 1.07 |
| COc1ccc(CCNC(=O)[C@@]2(C)c3ccccc3C(=O)N(C(C)C)[C@H]2c2ccc(CO)cc2)cc1 | 0.5 | 0.056 | -0.0776 | -0.36 (inactive) | 0.558 | -0.0218 | 0.41 | 0.335 | 0.503 | 0.918 |
| COCCOC(=O)N1C(=O)[C@@]2(c3cc(C#CCC(C(=O)OC)C(=O)OC)ccc31)[C@H](C(=O)N1CCN(c3ncccn3)CC1)[C@H]1C(=O)O[C@H](c3ccccc3)[C@H](c3ccccc3)N1[C@@H]2c1ccccc1OCCO | 0.664 | -0.0805 | -0.408 | 0.476 (inactive) | 1.33 | 1.3 | 0.926 | 1.38 | 0.962 | 0.286 |
| CCCC[C@H]1OB(O)C[C@H]2C1=C(COC)C[C@H]1C(=O)N(C)C(=O)[C@H]12 | 0.0079 | -0.252 | -0.599 | 0.377 (inactive) | 0.486 | -0.0431 | 0.12 | 0.564 | 0.281 | 0.687 |
| C=CCNC(=O)[C@@H]1[C@H]2C(=O)O[C@H](c3ccccc3)[C@H](c3ccccc3)N2[C@H](c2ccccc2OCCO)[C@@]12C(=O)N(C(=O)OCCOC)c1ccccc12 | 1.54 | -0.0073 | -0.0387 | -0.108 (inactive) | 1.27 | 1.33 | 0.828 | 1.44 | 0.825 | 0.843 |
| CCOC(=O)C[C@H]1[C@H](OC(=O)c2ccc(C(=O)c3ccccc3)cc2)[C@@H](NC(=O)c2ccccc2)c2cc(OCCCO)ccc2N1C(=O)Cc1ccc(OC)cc1 | -0.0032 | 0.234 | 0.586 | 0.0989 (inactive) | 0.131 | 0.0916 | 0.285 | 0.0514 | -0.0269 | 0.811 |
